# Hit rate of the full screen: of about 24,000 compounds, about 1,200 (5%) were called active. Not shown: some 2% with an inconclusive outcome. A selection follows. A number with no mark means an inactive call. How the calls were made is not given here.
# Assay: Mycobacterium tuberculosis H37Rv growth inhibition, putative kinase inhibitor library, confirmatory dose response (AID 2842);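 further: bacteria incubated one week before Alamar blue readout; 0% = bacteria only wells and 100% = bacteria with high antibiotic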
# Conditions: M. tuberculosis H37Rv growth inhibition; CC50: measured here: Vero cell cytotoxicity; inhibition: active compounds read high
row,Structure (SMILES),inhibition [%]
1,CCCNC(=O)CSc1nc2c([nH]c3ccccc32)c(=O)n1-c1ccc(OC)c(OC)c1,3.01
2,COc1ccc(C(=O)c2cn(Cc3cccc(F)c3)c3ccccc3c2=O)cc1,-1.95
3,CC1CCc2c(sc(NC(=O)c3ccc(-c4nc5ccccc5s4)s3)c2C#N)C1 (stereo unspecified),2.71
4,CCOc1cc(C(=O)Nc2nnc(-c3ccc(C)cc3)s2)cc(OCC)c1OCC,12.5
5,Cc1ccc(C)c(S(=O)(=O)Nc2ccc(C(=O)N3CCOCC3)cc2)c1,-13.6
6,CCN(c1ccccc1)S(=O)(=O)c1ccc(C(=O)Nc2nc(-c3ccc(C#N)cc3)cs2)cc1,-5.78
7,O=C(O)c1cc(-c2ccc(F)cc2)nc2ccccc12,-3.79
8,C=CCn1c(=O)c2c(nc(N/N=C/c3ccccc3O)n2C)n(C)c1=O,69.7
9,CCn1c2c(c(=O)[nH]c1=O)C(c1ccc(O)cc1)C1=C(CC(C)(C)CC1=O)N2 (stereo unspecified),-10.5
10,CCSC1=C(C#N)C(c2ccco2)C(C(=O)Nc2ccccc2OC)=C(C)N1 (stereo unspecified),13.1
11,O=C(CSc1cn(Cc2ccccc2Cl)c2ccccc12)Nc1nc2ccccc2s1,10.2
12,COC(=O)c1sc2nc(N)c(C#N)c(-c3ccco3)c2c1N,-11.1
13,O=C1NCCc2c(OCC(=O)N3CCCC3)cccc21,-13.2
14,CCN1C(=O)C2(C(C#N)=C(N)Oc3c2oc(CO)cc3=O)c2ccccc21 (stereo unspecified),-2.38
15,O=C(CSc1ccc2nnc(-c3cccnc3)n2n1)Nc1cccc(C(F)(F)F)c1,2.18
16,Cn1c(=O)c2c([nH]c(=S)n2Cc2ccc(F)cc2)n(C)c1=O,-5.83
17,O=c1/c(=C/c2ccc(Br)cc2)sc2nc(-c3ccncc3)nn12,-4.93
18,Cc1ccc(S(=O)(=O)CCC(=O)Nc2nc(-c3cccc([N+](=O)[O-])c3)cs2)cc1,-0.9
19,CCC(CC)C(=O)Nc1nnc(-c2ccc(Br)cc2)s1,5.92

row,Structure (SMILES),inhibition [%]
1,COc1ccc(Cl)c2sc(N3CCN(C(=O)COc4ccccc4)CC3)nc12,-14.7
2,Fc1ccc(-c2nnc(Nc3nc4c(F)cccc4s3)o2)cc1,35.7
3,CSc1cccc2sc(Nc3ccccc3Cl)nc12,43.9
4,COc1cccc(N2CC(NC(=O)N3CCN(c4ccc(F)cc4)CC3)CC2=O)c1 (stereo unspecified),1.73
5,O=C(CN1N=NC2C(=O)N(c3ccc(F)c(F)c3)C(=O)C21)Nc1cccc(F)c1 (stereo unspecified),-18.6
6,COc1ccc(N2C(=O)/C(=C3/C(=O)N(C)c4ccccc43)SC2=S)c(OC)c1,-6.83
7,NC(=O)N/N=C/c1ccccc1[N+](=O)[O-],-0.23
8,Cc1ccc(-n2nnc3c(=O)n(CC(=O)Nc4cccc(F)c4)cnc32)cc1Cl,5.52
9,O=c1[nH]c(NCCc2ccccc2)nnc1-c1ccccc1,-9.26
10,O=C(O)/C=C/C(=O)NCc1cn(-c2ccccc2)nc1-c1ccc(Cl)cc1,-11.2
11,Nc1ncnc2c1c1nc3ccccc3nc1n2CCc1ccccc1,-4.35
12,COC(CNc1ncnc2c1cnn2-c1ccc(C)c(Cl)c1)OC,15.5
13,CCOc1cccc(/C=N\NC(=O)Cn2cnc3ccccc32)c1O,-6.32
14,Cc1nnc(SCCn2c(N3CCN(Cc4ccccc4)CC3)nc3c2c(=O)[nH]c(=O)n3C)s1,4.11
15,CC(=O)Nc1ccc(NC(=O)NC2CC(=O)N(c3ccc(C)cc3)C2)cc1 (stereo unspecified),-0.32
16,Cc1ccc(C)c(-c2nnc(NC(=O)/C=C/c3ccccc3)o2)c1,75.9
17,Cc1cccc(-c2nnn3c2nc(NCCc2ccc(S(N)(=O)=O)cc2)c2ccccc23)c1,-2.93
18,O=C(NCCO)c1ccc(CSc2nc3ccccc3c(=O)[nH]2)cc1,-16.4
19,Cn1c(=O)c2c(SCC(=O)Nc3nc4ccccc4s3)nc(-c3ccc(F)cc3)nc2n(C)c1=O,14.6

row,Structure (SMILES),inhibition [%]
1,NC(=O)c1nc(-c2cccnc2)nc2c1[nH]c(=O)n2-c1ccc(Cl)c(Cl)c1,5.29
2,CCOC(=O)CNc1ncnc(N)c1[N+](=O)[O-],2.73
3,Fc1ccc2nc(Nc3ccc4c(c3)OCCO4)sc2c1,72.2
4,CC(=O)N1CCc2c(sc(NC(=O)c3ccc4ccccc4c3)c2C#N)C1,13.2
5,CCOC(=O)c1ccc(Nc2nnc3[nH]c(=O)c4c(C)c(C)sc4n23)cc1,-12.7
6,COc1cc(OC)cc(C(=O)NCCc2cc3ccc(C)cc3[nH]c2=O)c1,-10.9
7,CCOC(=O)N1CCN(C(c2cccnc2)c2c(O)cc(C)n(CCOC)c2=O)CC1 (stereo unspecified),0.85
8,COc1ccc(Cl)c2sc(N(Cc3cccnc3)C(=O)c3cccc(S(C)(=O)=O)c3)nc12,-13.3
9,CC(=O)Nc1ccc(NC(=O)CSc2nnc(CNC(=O)c3ccccc3)o2)cc1,-8.68
10,Cn1c(=O)[nH]c(=O)c2c1nc(N1CCC(Cc3ccccc3)CC1)n2CCSc1nc2ccccc2o1,19.9
11,Cc1ccc(CSc2nc3c(c(=O)[nH]c(=O)n3C)n2Cc2ccccc2Cl)cc1,-2.78
12,CC1CCCN(S(=O)(=O)c2ccc(C(=O)Nc3nc4ccc5ccccc5c4s3)cc2)C1 (stereo unspecified),14.8
13,Nn1c(SCC(=O)Nc2ccc(C(F)(F)F)cc2)nncc1=O,-15.7
14,O=C(Nc1nc(-c2ccc3c(c2)OCCO3)cs1)c1cccc(Cl)c1,-0.85
15,COc1cc2nc(Nc3cccc(Cl)c3)sc2cc1OC,48.6
16,COc1ccc2c(c1)c(=O)c(C(=O)c1ccc(Cl)cc1)cn2CC(=O)Nc1ccc2c(c1)OCO2,-1.76
17,CC(C)c1ccc(OCC(=O)N/N=C/c2ccco2)cc1,6.99
18,CCOC(=O)c1sc2nc(-c3ccccc3)cc(-c3ccccc3)c2c1N=Cc1cc(I)cc(I)c1O,-1.26

# Reference: PubChem BioAssay AID2842 (Southern Research Institute, 2010)
